Screening data as filed in PubChem.
Sampled rows, rich in hits. Any-hit rate of the full collection: about 21%.
NS1 inh: qHTS Assay for Inhibitors of Influenza NS1 Protein Function; Potency, µM (highest dose often 46.1 µM), inactives show at the top dose activity, positive = more growth; AID 2326, 2010; actives 0.4% (n = 270,000); calls by dose curve; note: potency is the fitted concentration of half-maximal effect; actives are rising curves; nearly all actives have a fitted effect of over 50% in size
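Recovery from NS1-induced slow growth read by OD600 in budding yeast switched to galactose assay medium (pH 6.0, -URA) at 1:100 dilution. Compound 23 nl per well; the matching strain lacking NS1 serves as control.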
FBPA Giardia inh: qHTS Assay for Inhibitors of Fructose-1,6-bisphosphate Aldolase from Giardia Lamblia. actives 0.71% (n = 290,000). purified Giardia FBPA. AID 2451, 2010. Potency, µM (series often up to 59.6 µM), for the others: at the highest dose activity, negative = inhibition, hits mostly inhibitors; note: potency is the fitted concentration of half-maximal effect; % is set by controls: 0 for no effect and ±100 for the full control effect; nearly all actives have a fitted effect of over 55% in size
Target sequence (A8B2U2 whole entry, looked up): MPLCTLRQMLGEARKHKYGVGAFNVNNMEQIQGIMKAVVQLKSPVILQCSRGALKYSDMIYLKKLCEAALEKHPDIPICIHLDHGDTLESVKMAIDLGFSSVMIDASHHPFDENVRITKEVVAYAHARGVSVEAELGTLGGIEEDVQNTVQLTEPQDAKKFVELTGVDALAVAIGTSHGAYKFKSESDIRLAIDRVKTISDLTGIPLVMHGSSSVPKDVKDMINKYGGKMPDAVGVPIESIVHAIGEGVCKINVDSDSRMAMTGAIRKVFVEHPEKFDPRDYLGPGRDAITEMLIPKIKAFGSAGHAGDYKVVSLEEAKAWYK
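Giardia FBPA (40 nM reagent) was preincubated 10 min at RT with compound (up to 57.5 uM final), then substrate plus GAPDH/TPI/NAD/arsenate coupling system with diaphorase/resazurin was added; resorufin fluorescence (525/598 nm) was read after 20 min.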
Pf growth 96h: Primary qHTS for delayed death inhibitors of the malarial parasite plastid, 96 hour incubation | P. falciparum luciferase reporter growth, 96 h | actives 6.9% (n = 320,000) | AID 504834, 2011 | Potency, µM (highest dose often 28.7 µM), for the others: top-dose activity change, negative = inhibition, usual class: inhibitors; note: potency is the fitted concentration of half-maximal effect; % is set by controls: 0 for no effect and ±100 for the full control effect
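Two parasite generations (96 h, 37 C, 5% CO2) of compound exposure in infected erythrocytes (0.05% parasitemia, 2% hematocrit). Luciferase-reporter P. falciparum; decreased luminescence indicates inhibited growth, aimed at apicoplast-acting delayed death.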
CHX counter: Cycloheximide Counterscreen for Small Molecule Inhibitors of Shiga Toxin; cell reporter, cycloheximide protein synthesis inhibition counterscreen; max response, %; actives 12% (n = 300,000); in the data active = max response mostly above about 13%, no sharp cut-off; inactive = mostly below about 14%; note: read at 38.3 µM for the half of the compounds with a filed dose; 0% is about no effect
Pf growth 48h: Primary qHTS for delayed death inhibitors of the malarial parasite plastid, 48 hour incubation | P. falciparum luciferase growth in erythrocytes, 48 h | Potency, µM (doses to about 28.7 µM), for inactives: at the highest dose activity change, negative = inhibition, hits mostly inhibitors | actives 5.9% (n = 310,000) | AID 504832, 2011; note: potency is the fitted concentration of half-maximal effect; % is set by controls: 0 for no effect and ±100 for the full control effect
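Luminescence readout; reporter = integrated firefly luciferase in P. falciparum. RBC culture at 2% hematocrit, 0.1% parasitemia final, 37 C/5% CO2; decreased signal taken as growth inhibition.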
Shiga toxin inh: A qHTS for Small Molecule Inhibitors of Shiga Toxin. AID 2315, 2010. actives 9.2% (n = 290,000). inhibition, % at 38.7 µM. Vero cells, Shiga toxin protein synthesis inhibition reporter; in the data active = inhibition mostly above about 28%, no sharp cut-off; inactive = mostly below about 43%; note: 0% is about no effect
Numbers without * were called inactive; i = inactive; ? = inconclusive; · = no result given; [ ] = dose if it differs, or a comment. Unless noted, calls come from the whole dose curve; as a rule, active = well fitted curve in the direction sought with a large enough effect; inconclusive = small, poorly fitted or top-dose-only effect, or another doubt; inactive = no such curve, though single readings can be large; an effect the other way counts as inactive or inconclusive.

SMILES	NS1 inh	FBPA Giardia inh	Pf growth 96h	CHX counter	Pf growth 48h	Shiga toxin inh
CSCCC(NC(=O)c1ccccc1Cl)C(=O)OCC(=O)N1CCCC1=O (stereo not drawn)	·	·	-1.7%	·	-0.2%	·
CCN(Cc1ccc(OC)c(F)c1)C(=O)/C=C/c1ccc(S(=O)(=O)N2CCOCC2)cc1	·	·	9.28µM*	·	10.4µM*	·
Cc1cc(/C=C2\SC(=S)NC2=O)c(C)n1-c1ccccc1	1.1%	3.7%	-7.0%	43.7*	112.0%	58.1*
Cc1ccsc1C(=O)C1CCCN(Cc2cccc(OCCO)c2)C1 (stereo not drawn)	-2.2%	3.6%	-19.7%	-3.9	-8.6%	1.3
O=[N+]([O-])c1ccc(SCCO)nc1SCCO	2.6%	-0.6%	-21.0%	-2.0	?	-15.5
CCCCCC1CCC(c2n[nH]c(=S)n2C)CC1 (stereo not drawn)	-8.4%	-0.6%	5.86µM*	-5.8	?	-11.9
O=C(c1ccc(-c2ccccc2)cc1)C1CCCN(C(=O)Cn2cncn2)C1 (stereo not drawn)	-2.5%	4.4%	?	-1.0	1.0%	-11.8
CCCCc1ccc(NC(=S)N2CCCC(C)C2)cc1 (stereo not drawn)	-45.4%	-3.4%	193.9%	20.7*	31.8%	41.5*
COc1ccc(CNc2ncnc3ccc(-c4ccccc4CN(C)C)cc23)c(OC)c1	·	-2.1%	·	·	·	·
COc1ccc(-c2cc(C(=O)N3CCCC(C(F)(F)F)C3)c3ccccc3n2)cc1 (stereo not drawn)	·	·	-107.0%	·	?	·
CCOc1ncccc1C(=O)Nc1cccc(S(=O)(=O)N2CCCCC2)c1	·	·	7.38µM*	·	?	·
CCC/C=C(\CCC)C(NC(=O)C(C)(C)C)c1ccc(C(=O)OC)cc1 (stereo not drawn)	·	-3.4%	·	·	·	·
C=CCc1c(C)c(C#N)c2nc3ccccc3n2c1NCCN(C)C	-122.6%	8.7%	?	-3.0	?	10.4
O=C(Oc1ccccc1)c1cccc2cccc(C(=O)Oc3ccccc3)c12	12.3%	-14.4%	10.4µM*	-2.4	?	12.2
CN(C)/C=C/C(=O)/C=C/c1ccc(Cl)cc1Cl	·	3.3%	53.5%	34.1*	357.6%	102.2*
Cc1cnc(C(=O)Oc2ccc(-c3ccccc3)cc2)cn1	5.7%	-4.9%	-26.1%	5.4	-6.6%	-6.0
O=C(Nc1cccc([N+](=O)[O-])c1)C1COc2ccccc2O1 (stereo not drawn)	-10.3%	7.6%	?	11.3*	-11.8%	15.1
COc1ccc(NC(=O)c2ccc(N3C(=O)C4CC=C(C)CC4C3=O)cc2)c(OC)c1 (stereo not drawn)	-6.3%	4.5%	-0.7%	-2.1	-1.5%[0.00184 µM]	-15.5
CCOc1ccc(S(=O)(=O)Nc2ccc(C(=O)NCC(c3ccccc3)N(C)C)cc2)cc1 (stereo not drawn)	-0.3%	5.2%	93.3%	11.9	4.7%	1.6
CCOc1ccc(/C(O)=C2/C(=O)C(=O)N(CCN(CC)CC)C2c2cccs2)cc1 (stereo not drawn)	-5.8%	2.6%	30.1%	43.3*	33.0%	50.6*
COC(=O)C1=C(c2ccc(OC)c(OC)c2)C[C@@H]2CC[C@H]1N2C(=O)NCc1ccco1	·	·	?	·	8.5%	·
COc1ccccc1N1CCN(Cc2cnc(-c3ccccc3)[nH]2)CC1	-0.5%	0.2%	?	-0.9	-14.6%	-2.8
C=CCn1c(SCc2n[nH]c(=S)n2-c2ccccc2)nnc1-c1ccccc1	-1.0%	-10.2%	6.57µM*	1.7	-13.1%	31.8
CC(=O)NC12CC3CC(C1)CC(C(=O)NCC(=O)Nc1c(C)cc(C)cc1C)(C3)C2	·	·	-33.3%	·	-29.4%	·
COc1ccc2oc3ccc(OC)cc3c(=O)c2c1	-38.6%	1.7%	106.7%	22.4*	220.6%	156.1
SMILES	NS1 inh	FBPA Giardia inh	Pf growth 96h	CHX counter	Pf growth 48h	Shiga toxin inh
CCN(CC(=O)NCc1cccs1)C(=O)c1ccc(-c2cccc(C(F)(F)F)c2)o1	·	·	9.28µM*	·	?	·
O=C1c2ccccc2NC(c2ccc(Cl)cc2Cl)N1Cc1ccccc1 (stereo not drawn)	18.0%	-5.9%	?	17.8	·	23.1
O=C1C[C@H]2C(=O)[C@@H]1[C@@H](C(=O)O)[C@H]2C(=O)O	-1.4%	·	·	·	·	·
COC(=O)C(CCSC)NC(=O)C(NC(=O)C1CCC(C)CC1)C(C)C (stereo not drawn)	-8.4%	2.8%	2.33µM*	-5.0	18.3%	-5.8
COc1cc(/C=C/CN2CCC(CO)(CC3CCCCO3)CC2)ccc1O (stereo not drawn)	3.9%	-4.6%	0.0%	-0.4	-5.0%	-11.3
N/C(=N\OC(=O)COc1ccc(Br)cc1Cl)c1cccnc1	12.5%	-0.4%	0.0%	45.3*	130.4%	92.5*
Cc1ccc(Cl)cc1NC(=S)N(Cc1cccnc1)Cc1ccccc1Cl	·	-0.1%	20.2%	11.0	13.1µM*	-26.4
CCOC(=O)c1c(NC(=O)COC(=O)c2ccc(C)s2)sc2c1CC(C)(C)NC2(C)C	·	·	4.5%	·	-5.6%	·
COc1ccc(C)cc1S(=O)(=O)N1CCCC(C(=O)N2CCN(c3ccccc3)CC2)C1 (stereo not drawn)	-13.6%	-4.8%	10.4µM*	-0.1	7.38µM*	-3.8
CCOC(=O)N1CCC2(CC1)C(C#N)=C(N)OC1=C2C(=O)CC(C)C1 (stereo not drawn)	0.3%	0.6%	6.57µM*	1.0	-11.5%	-16.1
CC(C)CN(C(=O)C(C)N1C(=O)c2ccccc2C1=O)c1c(N)n(Cc2ccccc2)c(=O)[nH]c1=O (stereo not drawn)	·	·	26.4%	·	0.8%	·
C=CCn1c(SCC(=O)Nc2ccccc2F)nc2ccccc2c1=O	0.4%	10.9%	-28.6%	-0.3	8.1%	-10.7
CN(C(=O)Nc1ccc(Cl)cc1Cl)C1CCCC1	8.7%	-2.6%	41.7%	18.5*	150.3%	44.2*
CCOC(=O)c1c(NC(=O)CCS(=O)(=O)c2ccccc2)sc2c1CC(C)(C)NC2(C)C	9.4%	·	?	5.4	-19.8%	-10.2
Cc1cc(C(=O)N2CCc3ccccc32)n(-c2ccccc2)n1	?	-7.2%	?	-1.1	-16.8%	-3.1
CCOC(=O)/C=C1\CN(CCC(C)C)S(=O)(=O)c2ccccc21	0.3%	14.1%	14.7µM*	-2.6	?	-10.9
COc1ccc2cc(-c3cc(C(=O)O)c4ccccc4n3)ccc2c1	-71.4%	15.6%	44.2%	-7.4	-31.6%	-31.8
COc1ccc(Nc2cc(C(=O)N3CCc4ccccc4C3)c3ccccc3n2)c(OC)c1	·	-9.2%	19.6%	8.9	13.1µM*	16.6
Cc1ccc(-c2cc(C(=O)N3CCN(c4ncccn4)CC3)c3cc(Br)ccc3n2)o1	9.5%	-27.7%	222.5%	13.6	?	24.3
CCc1ccc(C(=O)CN2CCSC2=N)cc1	-19.5%	4.7%	344.1%	83.4*	277.5%	71.0*
COc1cc(/C=C2\CC/C(=C\c3cc(OC)c(OC)c(OC)c3)C2=O)cc(OC)c1OC	-0.1%	-2.0%	2.08µM*	-3.8	2.62µM*	-1.2
CC(C)C[C@@H](CC(=O)N[C@@H](CCC(=O)O)CC(=O)O)NC(=O)[C@@H]1CNCC[C@H]1NC(=O)C[C@H](CCCN)NC(=O)C[C@H](Cc1ccccc1)NC(=O)[C@@H]1CNCC[C@H]1N	·	-13.5%	·	·	·	·
COc1ccc(/C=C/C(=O)c2cc(Cl)cc(Cl)c2O)c(OC)c1	1.0%	-2.5%	13.0%	-1.7	-18.1%	-4.7
O=C(CCn1nc(-c2ccccc2)c2ccccc2c1=O)Nc1cccnc1	0.2%	-1.0%	50.9%	-3.1	-9.8%	-8.0
